Data published in PubChem BioAssay (Tox21).
Inconclusive results are not listed. Entries that show only a call come without a potency. Active and inactive are the calls of the source. Unless noted, the call rests on the fitted dose curve; in most records, active means well fitted curve in the direction sought with a large enough effect in the repeat runs; inconclusive means weak or mixed curves; inactive means no such curve, though single readings can be large; an effect the other way counts as inactive or inconclusive.

Columns and labels:
[1] = qHTS assay to identify aromatase inhibitors - cell viability counter screen (AID 743084);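 further: cells stimulated with testosterone during compound exposure; nearly all actives have a fitted effect of over 55% in size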
[2] = target: Aryl hydrocarbon receptor (Homo sapiens) (UniProt P35869); assay: qHTS assay to identify small molecule that activate the aryl hydrocarbon receptor (AhR) signaling pathway (AID 743085);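 further: HG2L7.5c1 human HepG2 liver cells with stably integrated DRE-driven firefly reporter; series mostly up to about 70 µM; nearly all actives have a fitted effect of over 15% in size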
In short: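 HepG2 cells (HG2L7.5c1) stably carrying a firefly luciferase reporter driven by 20 dioxin responsive elements were exposed to compound for 24 h at 37C after a 5 h settling period; luminescence rise (ONE-Glo) indicated activation.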

[3] = qHTS assay to identify small molecule that activate the aryl hydrocarbon receptor (AhR) signaling pathway - cell viability counter screen (AID 743086);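 further: HepG2 liver cells carrying the AhR DRE luciferase reporter; series mostly up to about 70 µM; nearly all actives have a fitted effect of over 45% in size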
In short: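 HepG2-AhR-luc (HG2L7.5c1) cells, 4000/well, treated 24 h at 37 C with compound; viability measured as CellTiter-Fluor fluorescence after 30 min in the same wells as the luciferase read.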

[4] = target: Peroxisome proliferator-activated receptor gamma (Homo sapiens) (UniProt P37231); assay: qHTS assay to identify small molecule antagonists of the peroxisome proliferator-activated receptor gamma (PPARg) signaling pathway (AID 743191; calls by dose curve; further: series mostly up to about 63 µM; nearly all actives have a fitted effect of over 30% in size)
In short: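 GeneBLAzer PPARg UAS-bla HEK293H cells, 5 h post-plating, exposed to compounds 17 h at 37C. LiveBLAzer B/G FRET substrate added for 1 h at room temperature; beta-lactamase reporter read by fluorescence intensity.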

[5] = qHTS assay to identify small molecule antagonists of the peroxisome proliferator-activated receptor gamma (PPARg) signaling pathway - cell viability counter screen (AID 743194); further: nearly all actives have a fitted effect of over 55% in size
In short: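 Cytotoxicity counter screen in PPARg-bla HEK293H cells, same wells as reporter assay. Compounds plus 50 nM rosiglitazone (final) for 17 h at 37 C, then viability read by CellTiter-Glo luminescence.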

[6] = qHTS assay for small molecule agonists of the antioxidant response element (ARE) signaling pathway - cell viability counter screen (AID 743203; calls by dose curve; further: nearly all actives have a fitted effect of over 55% in size)
In short: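 Viability counter screen: stably transfected ARE-bla HepG2 line, 16 hrs compound exposure at 37C/5% CO2, ATP-based CellTiter-Glo luminescence measured in the reporter wells.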

[7] = qHTS assay for small molecule activators of the heat shock response signaling pathway - cell viability counter screen (AID 743209); further: nearly all actives have a fitted effect of over 50% in size
In short: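 Viability of HSE-bla HeLa cells is measured with CellTiter-Glo in the wells already used for the reporter read. Compound exposure lasts 5 h at 37 C, and luminescence is read after 30 min at room temperature.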

[8] = qHTS assay for small molecule activators of the heat shock response signaling pathway (AID 743210; active means well fitted activation curve with a large enough effect in the signal ratio in the repeat runs, with a control signal flat, not every such curve was filed as active; the % refers to the signal ratio;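 further: HeLa cells with beta-lactamase reporter driven by heat shock elements; series mostly up to about 63 µM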)
In short: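 Following overnight attachment, HSE-bla HeLa cells received test compounds for 5 h at 37 C; beta-lactamase activity was then detected via FRET substrate fluorescence.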

[9] = qHTS assay to identify small molecule agonists of the peroxisome proliferator-activated receptor delta (PPARd) signaling pathway - cell viability counter screen (AID 743211); further: nearly all actives have a fitted effect of over 55% in size
In short: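 PPARd-bla HEK293H cells (UAS-beta-lactamase reporter) were treated with compounds for 17 h at 37 C. Viability was then read in the same wells by CellTiter-Glo luminescence after 30 min at room temperature.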

[10] = qHTS assay to identify small molecule antagonists of the peroxisome proliferator-activated receptor delta (PPARd) signaling pathway - cell viability counter screen (AID 743213); further: nearly all actives have a fitted effect of over 50% in size
In short: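 PPARd-bla HEK293H cells (3000/well) got compound plus 300 nM L165041 agonist for 17 h at 37 C. Viability in the same wells came from CellTiter-Glo luminescence after 30 min at room temperature.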

[11] = qHTS assay to identify small molecule agonists of the farnesoid-X-receptor (FXR) signaling pathway - cell viability counter screen (AID 743218); further: nearly all actives have a fitted effect of over 45% in size
In short: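 Viability of FXR-bla HEK 293T cells is measured by ATP-based CellTiter-Glo luminescence following 16 h compound treatment at 37 C and a prior 2 h room-temperature beta-lactamase substrate step.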

[12] = target: Bile acid receptor (Homo sapiens) (UniProt Q96RI1); assay: qHTS assay to identify small molecule agonists of the farnesoid-X-receptor (FXR) signaling pathway (AID 743220; active means well fitted activation curve with a large enough effect in the signal ratio in the repeat runs, not every such curve was filed as active; the % refers to the signal ratio)
In short: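 FXR-UAS-bla HEK 293T cells carrying a UAS-driven beta-lactamase reporter were plated for 5 h at 37C/5% CO2, then exposed to DMSO-dissolved Tox21 10K compounds for 16 h at 37C. A LiveBLAzer B/G FRET substrate was loaded for 2 h at room temperature before fluorescence reading.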

[13] = qHTS assay to identify small molecule antagonists of the farnesoid-X-receptor (FXR) signaling pathway - cell viability counter screen (AID 743221; active means well fitted cell-killing curve with a large enough effect in the repeat runs, not every such curve was filed as active; further: nearly all actives have a fitted effect of over 50% in size)
In short: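 FXR-UAS-bla HEK 293T cells were treated with test compounds plus chenodeoxycholic acid (50 uM final) for 16 h at 37 C. Cell viability in the same wells was then read as CellTiter-Glo luminescence after 30 min at room temperature.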

[14] = qHTS assay for small molecule agonists of the antioxidant response element (ARE) signaling pathway (AID 743202; active means well fitted activation curve with a large enough effect in the signal ratio in the repeat runs, not every such curve was filed as active; the % refers to the signal ratio; further: potency means the concentration at half of the fitted maximal effect)
In short: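 HepG2 ARE-bla cells; 16 h treatment at 37 C; FRET-based beta-lactamase fluorescence read after 2 h substrate incubation at room temperature.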

[15] = target: Peroxisome proliferator-activated receptor delta (Homo sapiens) (UniProt Q03181); assay: qHTS assay to identify small molecule antagonists of the peroxisome proliferator-activated receptor delta (PPARd) signaling pathway (AID 743215; active means well fitted inhibition curve with a large enough effect in the signal ratio in the repeat runs, not every such curve was filed as active; the % refers to the signal ratio;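 further: cells stimulated with agonist L165041 at 300 nM final during compound exposure; series mostly up to about 62 µM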)
In short: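 Plated HEK293H PPARd-bla cells rested 5 h at 37 C and 5% CO2. Compound, then agonist L165041 at 300 nM final, was added; 17 h at 37 C followed. Substrate loading, 2 h room temperature, fluorescence measured.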

[16] = target: Vitamin D3 receptor (Homo sapiens) (UniProt P11473); assay: qHTS assay to identify small molecule agonists of the vitamin D receptor (VDR) signaling pathway (AID 743222; calls by dose curve)
In short: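 Fluorescence from cleaved LiveBLAzer B/G FRET substrate served as readout. VDR-bla cells had been treated 16 h at 37C with test compounds in DMSO, following a 4 h settling period, and substrate was loaded for 2 h at RT.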

[17] = target: Vitamin D3 receptor (Homo sapiens) (UniProt P11473); assay: qHTS assay to identify small molecule antagonists of the vitamin D receptor (VDR) signaling pathway (AID 743223; active means well fitted inhibition curve with a large enough effect in the signal ratio in the repeat runs, not every such curve was filed as active; the % refers to the signal ratio)
In short: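 VDR-bla cells were plated, incubated 4 h at 37C, then given compound and 1alpha,25-dihydroxyvitamin D3 (3 nM final). After 16 h at 37C, LiveBLAzer B/G FRET substrate was added for 2 h at room temperature and fluorescence read.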

[18] = target: Bile acid receptor (Homo sapiens) (UniProt Q96RI1); assay: qHTS assay to identify small molecule antagonists of the farnesoid-X-receptor (FXR) signaling pathway (AID 743217; active means well fitted inhibition curve with a large enough effect in the signal ratio in the repeat runs, not every such curve was filed as active; the % refers to the signal ratio)
In short: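 Screen of the Tox21 10K library in quantitative HTS format using FXR-UAS-bla HEK 293T reporter cells. Agonist chenodeoxycholic acid, 50 uM final, added with compounds; 16 h incubation at 37 °C; beta-lactamase FRET fluorescence measured.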

[19] = target: Peroxisome proliferator-activated receptor delta (Homo sapiens) (UniProt Q03181); assay: qHTS assay to identify small molecule agonists of the peroxisome proliferator-activated receptor delta (PPARd) signaling pathway (AID 743212; calls by dose curve)
In short: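 Tox21 library screened in GeneBLAzer PPARd UAS-bla HEK293H cells. After compound treatment at 37 C, a FRET-based beta-lactamase substrate was applied for 2 h and fluorescence recorded.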

Sequence of Aryl hydrocarbon receptor (Homo sapiens) (P35869 whole entry, looked up): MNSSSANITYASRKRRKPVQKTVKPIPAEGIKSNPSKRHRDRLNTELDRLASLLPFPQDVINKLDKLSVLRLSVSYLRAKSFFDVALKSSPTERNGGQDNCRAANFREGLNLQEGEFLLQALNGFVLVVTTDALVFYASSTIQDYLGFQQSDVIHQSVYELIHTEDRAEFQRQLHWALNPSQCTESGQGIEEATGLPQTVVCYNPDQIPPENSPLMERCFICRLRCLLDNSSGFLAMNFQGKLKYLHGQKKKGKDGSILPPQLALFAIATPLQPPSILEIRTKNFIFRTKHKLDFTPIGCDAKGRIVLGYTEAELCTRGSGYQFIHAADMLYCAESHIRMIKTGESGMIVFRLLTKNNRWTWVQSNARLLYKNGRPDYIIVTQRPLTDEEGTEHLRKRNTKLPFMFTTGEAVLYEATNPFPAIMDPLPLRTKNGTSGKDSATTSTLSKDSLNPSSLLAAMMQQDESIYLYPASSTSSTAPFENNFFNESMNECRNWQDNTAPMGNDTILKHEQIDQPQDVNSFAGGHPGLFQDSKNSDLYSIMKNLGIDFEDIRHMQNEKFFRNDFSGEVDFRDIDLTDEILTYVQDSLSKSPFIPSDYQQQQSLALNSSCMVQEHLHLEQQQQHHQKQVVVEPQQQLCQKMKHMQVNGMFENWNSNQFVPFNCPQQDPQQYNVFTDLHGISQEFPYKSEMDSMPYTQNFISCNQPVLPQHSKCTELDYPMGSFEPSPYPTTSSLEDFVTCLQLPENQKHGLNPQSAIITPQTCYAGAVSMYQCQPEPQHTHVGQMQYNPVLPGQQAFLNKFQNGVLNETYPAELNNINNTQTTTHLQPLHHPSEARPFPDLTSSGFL
Sequence of Bile acid receptor (Homo sapiens) (Q96RI1 whole entry, looked up): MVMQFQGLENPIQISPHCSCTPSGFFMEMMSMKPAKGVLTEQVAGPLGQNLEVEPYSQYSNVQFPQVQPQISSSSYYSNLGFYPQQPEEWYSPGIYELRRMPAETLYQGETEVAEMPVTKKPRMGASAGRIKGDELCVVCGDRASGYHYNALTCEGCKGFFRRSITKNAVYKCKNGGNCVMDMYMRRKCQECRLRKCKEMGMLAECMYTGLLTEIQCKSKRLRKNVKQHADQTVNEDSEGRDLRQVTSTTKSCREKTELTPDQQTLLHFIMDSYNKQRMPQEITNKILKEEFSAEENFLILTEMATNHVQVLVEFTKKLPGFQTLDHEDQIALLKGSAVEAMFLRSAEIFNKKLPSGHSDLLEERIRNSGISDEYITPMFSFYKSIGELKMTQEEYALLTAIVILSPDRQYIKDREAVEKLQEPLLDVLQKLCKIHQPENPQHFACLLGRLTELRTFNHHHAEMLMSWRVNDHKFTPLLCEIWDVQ
Sequence of Peroxisome proliferator-activated receptor delta (Homo sapiens) (Q03181 whole entry, looked up): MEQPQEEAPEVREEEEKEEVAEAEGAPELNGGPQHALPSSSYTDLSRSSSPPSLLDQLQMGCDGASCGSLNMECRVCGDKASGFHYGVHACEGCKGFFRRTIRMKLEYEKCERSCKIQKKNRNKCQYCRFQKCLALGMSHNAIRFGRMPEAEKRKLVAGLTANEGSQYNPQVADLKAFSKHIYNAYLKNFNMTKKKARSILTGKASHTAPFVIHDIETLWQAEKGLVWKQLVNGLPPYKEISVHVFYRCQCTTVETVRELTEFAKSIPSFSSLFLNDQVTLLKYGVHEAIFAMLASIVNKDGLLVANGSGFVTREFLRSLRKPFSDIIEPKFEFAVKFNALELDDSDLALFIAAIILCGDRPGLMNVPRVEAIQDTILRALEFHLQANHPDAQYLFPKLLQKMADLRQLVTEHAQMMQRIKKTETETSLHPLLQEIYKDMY
Sequence of Vitamin D3 receptor (Homo sapiens) (P11473 whole entry, looked up): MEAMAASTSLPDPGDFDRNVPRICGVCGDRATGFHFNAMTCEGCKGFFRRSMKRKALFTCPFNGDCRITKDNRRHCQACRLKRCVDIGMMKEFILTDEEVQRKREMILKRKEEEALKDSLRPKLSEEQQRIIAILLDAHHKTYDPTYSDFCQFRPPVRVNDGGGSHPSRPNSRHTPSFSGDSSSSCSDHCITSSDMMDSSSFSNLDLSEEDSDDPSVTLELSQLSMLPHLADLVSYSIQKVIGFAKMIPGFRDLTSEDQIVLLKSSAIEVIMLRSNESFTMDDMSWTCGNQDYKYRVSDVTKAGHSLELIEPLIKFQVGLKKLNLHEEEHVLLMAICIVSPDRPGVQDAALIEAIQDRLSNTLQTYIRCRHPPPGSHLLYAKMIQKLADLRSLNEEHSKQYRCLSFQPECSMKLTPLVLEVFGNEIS
Sequence of Peroxisome proliferator-activated receptor gamma (Homo sapiens) (P37231 whole entry, looked up): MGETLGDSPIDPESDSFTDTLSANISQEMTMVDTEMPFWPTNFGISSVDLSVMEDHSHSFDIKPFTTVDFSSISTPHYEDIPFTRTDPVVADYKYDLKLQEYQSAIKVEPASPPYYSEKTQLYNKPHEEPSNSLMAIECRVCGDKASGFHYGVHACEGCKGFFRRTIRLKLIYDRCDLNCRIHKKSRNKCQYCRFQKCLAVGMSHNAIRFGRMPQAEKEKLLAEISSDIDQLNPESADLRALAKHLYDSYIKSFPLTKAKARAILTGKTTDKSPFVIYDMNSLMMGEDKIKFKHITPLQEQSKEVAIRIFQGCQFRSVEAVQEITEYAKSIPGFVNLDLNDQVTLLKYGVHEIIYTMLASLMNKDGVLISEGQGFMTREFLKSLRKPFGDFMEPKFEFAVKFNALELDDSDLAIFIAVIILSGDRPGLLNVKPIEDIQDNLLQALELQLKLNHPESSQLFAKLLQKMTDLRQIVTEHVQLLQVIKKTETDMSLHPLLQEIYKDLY

SMILES	Potency [1]	Potency [2]	outcome [3]	Potency [4]	Potency [5]	Potency [6]	outcome [7]	Potency [8]	Potency [9]	Potency [10]	Potency [11]	outcome [12]	outcome [13]	Potency [14]	outcome [15]	outcome [16]	outcome [17]	outcome [18]	outcome [19]
CC1(O)CSC(C)(O)CS1 (centres undefined)	inactive	inactive	inactive	inactive	inactive	inactive	inactive	inactive	inactive	inactive	inactive	inactive	inactive						
NCCCN1CCN(CCCN)CC1	inactive	inactive	inactive			inactive	inactive	inactive		inactive	inactive		inactive	inactive	inactive	inactive	inactive		
CC1=C2[C@H](/C=C(\C)C(=O)O)CC[C@@H](C)[C@H]2CC1	inactive	inactive	inactive		inactive	inactive	inactive		inactive		inactive	inactive	inactive					inactive	
CCCCCCCCOC(=O)CCCCCCCCC(=O)OCCCCCCCC	inactive	inactive	inactive	inactive	inactive	inactive	inactive	inactive	inactive	inactive	inactive	inactive	inactive		inactive	inactive		inactive	
O=C(O)c1ccccc1Nc1cc(Cl)ccc1C(=O)O	inactive	inactive	inactive		inactive	inactive	inactive				inactive		inactive	inactive		inactive	inactive		
CC(=O)N[C@@H](CC(C)C)C(=O)O	inactive	inactive	inactive	inactive	inactive	inactive	inactive	inactive	inactive		inactive	inactive	inactive					inactive	inactive
CCCNC(C)C(=O)Nc1c(C)csc1C(=O)OC (centres undefined)	inactive	inactive	inactive	inactive	inactive	inactive	inactive	inactive	inactive	inactive	inactive		inactive				inactive		
CC(C)(C)C1CCCCC1=O (centres undefined)	inactive	inactive	inactive			inactive	inactive	inactive	inactive	inactive	inactive		inactive		inactive				
O=C1CCCCCCCCCCC(=O)OCCO1	inactive	inactive	inactive	inactive	inactive	inactive	inactive	inactive	inactive	inactive	inactive					inactive	inactive		
CC1(C)O[C@@H]2C[C@H]3[C@@H]4CCC5=CC(=O)CC[C@]5(C)[C@@]4(F)[C@@H](O)C[C@]3(C)[C@]2(C(=O)CCl)O1	inactive	inactive	inactive	inactive	inactive	inactive	inactive		inactive	inactive			inactive			inactive		inactive	
CN1CCN(C2=Nc3ccccc3Oc3ccc(Cl)cc32)CC1	inactive	inactive	inactive		inactive	inactive	inactive	inactive	inactive						inactive		inactive		
ICCc1ccccc1	inactive	inactive	inactive	inactive	inactive	inactive	inactive	inactive	inactive	inactive	inactive		inactive		inactive		inactive		
FC(F)(F)C(F)(F)C(F)(F)C(F)(F)C(F)(F)C(F)(F)C(F)(F)C(F)(F)Br	inactive	inactive	inactive		inactive	inactive	inactive	inactive		inactive	inactive	inactive	inactive	inactive	inactive			inactive	inactive
CC(=O)Oc1cc(C(C)C)c(OCCN(C)C)cc1C	inactive	inactive	inactive		inactive	inactive	inactive	inactive	inactive	inactive	inactive			inactive			inactive		
NS(=O)(=O)c1cc(-c2nn[nH]n2)c(NCc2cccs2)cc1Cl	inactive	inactive	inactive			inactive	inactive	inactive		inactive	inactive		inactive	10.6 µM (active)	inactive				inactive
CCCCC(=O)O[C@]1(C(=O)CO)[C@H](C)C[C@H]2[C@@H]3CCC4=CC(=O)C=C[C@]4(C)[C@@]3(F)[C@@H](O)C[C@@]21C	inactive	inactive	inactive		inactive	inactive	inactive	inactive	inactive		inactive		inactive			inactive			
OCCN1CCN(CCO)CC1	inactive	inactive	inactive	inactive	inactive	inactive	inactive	inactive	inactive	inactive	inactive		inactive	inactive	inactive	inactive			inactive
COc1ccccc1OCC(O)COC(N)=O (centres undefined)	inactive	inactive	inactive	inactive	inactive	inactive	inactive	inactive	inactive	inactive	inactive			inactive	inactive				
O=C(CC(=O)C(F)(F)F)c1ccccc1	inactive	inactive	inactive		inactive	inactive	inactive			inactive	inactive		inactive	inactive	inactive	inactive	inactive		inactive
